In the library only some 1.6% were active in any assay of this set; here they are far more common.
STAT3 blocker: inhibitors of IL-6 induced STAT3 signaling; 190,000 tested, 0.89% active; inhibition, % at 5.5 µM; AID 862; U3A cells, IL-6 STAT3-luciferase reporter, luminescence; host cell line lacks STAT1;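 active = inhibition above the mean inhibition across all screened compounds plus 3 SD, cut at about 44% in these data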
STAT1 blocker: STAT1 signaling inhibition. inhibition, % at 5.5 µM. AID 920. NIH 3T3 STAT1-luciferase reporter, IFN-gamma, luminescence. 200,000 tested, 0.35% active;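 active = inhibition above a set limit, the mean inhibition across all tested compounds plus 3 SD, cut at about 34% in these data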
Platelet DG rel: modulates dense granule release in human platelets | human platelet-rich plasma, SFLLRN dense granule ATP release, luminescence | inhibition, %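 (compounds screened at 7.5 µM in platelet-rich plasma)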 | 300,000 tested, 0.22% active | AID 1663;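 active = mean replicate score, as percent of positive control, at or above 50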
PPC-1+TRAIL kill: kills PPC-1 cancer cells in the presence of TRAIL | AID 1443 | PPC-1 cells + TRAIL, ATPLite viability luminescence | 220,000 tested, 0.41% active | cell killing (% activity), % at 4 µM or 5 µM;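 active = cell killing above 50% in the first pass at 4 µM, then a duplicate retest at 5 µM averaging 50% or more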
C8 TRAIL sens: sensitizes caspase-8 expressing cells to TRAIL. inhibition (viability loss, TRAIL sensitization), % at 10 µM. NB7+C8 cells + TRAIL, ATPlite viability luminescence. 360,000 tested, 1% active. AID 624354;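 active = compounds causing at least 50% loss of cell viability in the single-dose screen, relative to plate controls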
A number is an active result; i = inactive; nt = no result shown.

SMILES | STAT3 blocker | STAT1 blocker | Platelet DG rel | PPC-1+TRAIL kill | C8 TRAIL sens
CC(C)COCc1ccc(O)c2ncccc12 | i | i | i | i | 52
CC(C)C[C@H](NC(=O)c1nc[nH]c1C(=O)N[C@@H](CC(C)C)C(=O)OCc1ccccc1)C(=O)OCc1ccccc1 | nt | nt | i | nt | 52
COCCn1c(C)cc(C(=O)Cn2nc(C(=O)O)c3ccccc3c2=O)c1C | i | i | i | i | 64
c1ccc(CNc2nc(NCC3CC3)nc3cc(-c4ccccc4)sc23)cc1 | nt | nt | nt | nt | 55
CCn1c2ccccc2c2cc(NC(=O)CSc3nnc(-c4cccc(Cl)c4)o3)ccc21 | i | i | 61 | i | i
Cc1nnc(N2CCOCC2)c2nn(-c3ccccc3)c(C)c12 | i | i | i | i | i
Cc1nn(CC(=O)Nc2ccc3c(c2)OCO3)c(C)c1Cl | nt | nt | i | nt | i
Cc1ccc(-c2c(C#N)c(N)n(-c3ccccc3)c(=O)c2C#N)cc1 | i | i | 54 | i | i
CCOc1cc(-c2nc3ccccc3s2)ccc1O | nt | nt | i | i | i
CC(C)CN1CCC1(C)C(=O)Nc1cc(-c2ccccc2)nn1C (centres undefined) | nt | nt | nt | nt | i
CC1CCC(NC(=O)CCCn2sc3ccccc3c2=O)CC1 (centres undefined) | nt | nt | i | nt | i
CN(C)c1ccc(-c2nc3ccccn3c2/N=C/c2ccc(Br)cc2)cc1 | i | i | i | i | 53
FC(F)(F)c1ccc(-c2nc3ccccc3s2)cc1 | nt | nt | nt | nt | i
COc1ccc(NC(=O)c2cc(C3CCCCN3C(=O)CCCc3ccccc3)on2)c(C)c1 (centres undefined) | nt | nt | nt | nt | i
CCc1ccc2oc(=O)cc(CN3CCCCC3)c2c1 | nt | nt | i | nt | i
CCOC(=O)c1ccc2c(c1)nc(-c1ccccn1)n2CC | nt | nt | i | nt | 56
CCCCNc1c(-c2ccc(SC(C)CC)cc2)nc2ccccn12 (centres undefined) | nt | nt | i | nt | 69
CCOC(=O)c1nc2sc3c(c2c(=O)[nH]1)CCCC3 | i | i | 60 | i | i
O=C(Nc1nccs1)c1ccc2ccccc2n1 | nt | nt | i | nt | i
O=C(CSc1ccc([N+](=O)[O-])cn1)Nc1cc(C(F)(F)F)ccc1N1CCOCC1 | nt | nt | i | nt | i
CC1(C(=O)NS(=O)(=O)c2ccccc2Cl)CCN1C(=O)c1cccc2ccccc12 (centres undefined) | nt | nt | nt | nt | i
O=C(Nc1ccccc1C(=O)NCC1CCCO1)c1ccc(Cl)cc1 (centres undefined) | nt | nt | i | nt | i
CCN(C)C1CN(Cc2cn(Cc3cccc(C(F)(F)F)c3)nn2)S(=O)(=O)C1 (centres undefined) | nt | nt | nt | nt | i
C(=N\NC1=Nc2cccc3cccc1c23)/c1ccccn1 | i | i | i | i | 71
Cc1ccn(-c2ccc(NC(=O)c3cccs3)cc2)n1 | nt | nt | i | nt | 55
SMILES | STAT3 blocker | STAT1 blocker | Platelet DG rel | PPC-1+TRAIL kill | C8 TRAIL sens
Cn1ncc(Cl)c(Oc2ccc(Cl)cc2)c1=O | i | i | i | i | i
CCNc1nc(NC#N)nc(SCC(=O)OCC)n1 | i | i | 55 | i | i
Cc1ccc2cc(NC(=O)c3cccc(F)c3)ccc2n1 | nt | nt | i | i | 46
O=C(/C=C/c1cccs1)Nc1cccc(NC(=O)/C=C/c2cccs2)n1 | i | i | i | i | 73
CC1(C(=O)NS(=O)(=O)c2ccccc2)CCN1C(=O)CCc1ccccc1 (centres undefined) | nt | nt | nt | nt | i
C[C@@H]1CN([C@@H](C)CO)C(=O)CCCn2nncc2CO[C@@H]1CN(C)C(=O)Nc1ccnc(N2CCOCC2)c1 | nt | nt | nt | nt | i
O=c1[nH]c(/C=C/c2ccccc2F)nc2ccccc12 | nt | nt | i | nt | 79
CN1CC(=O)N2C(c3ccc(Cl)cc3)c3[nH]c4ccccc4c3C[C@H]2C1=O (some centres undefined) | nt | nt | i | nt | 55
COc1ccccc1C(=O)Nc1nnc(SCC(=O)NCc2ccco2)s1 | nt | nt | i | nt | i
COc1ccc(OC)c2c1C(=O)C(Cl)=C(Cl)C2=O | nt | nt | 66 | i | i
O=C(O)CC1Sc2nnc(COc3ccc(Cl)cc3)n2N=C1c1ccccc1 (centres undefined) | nt | nt | i | nt | i
CCN1CCc2nc(NC(=O)c3ccccc3)sc2C1 | i | i | i | i | 50
COc1ccccc1-c1nnc(SCC(=O)Nc2ccc(Cl)cc2Cl)o1 | i | i | i | i | i
CCC(CC)C(=O)N(C)c1c(C)nc2c(OCc3ccc(Cl)cc3Cl)cccn12 | nt | nt | nt | nt | i

Assay outcomes (PubChem BioAssay)
